PMP22 txn = PMP22 gene transcription modulation | S16 Pmp22-F2sN Schwann cells, FLuc/NLuc coincidence luminescence, 24 h | Potency, µM (top dose mostly 57.5 µM), for inactives: at the top dose activity change, negative = inhibition, hits mostly inhibitors | 43,000 compounds, 2% hits | AID 1508649; active means clear falling dose curves in both reporters; inconclusive means both reporters move, but less clearly or upward; inactive means either reporter flat; the % is the NLuc reporter signal; further: potency means the concentration at half of the fitted maximal effect; on the % scale 0 is the no-effect control and ±100 the full control effect
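qHTS, 1536-well. Cells seeded, compounds added by pin tool, 24 h 37C. Nano-Glo reagent 1 (lysis/FLuc), 10 min RT, read; Stop&Glo, 10 min RT, read NLuc.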
SKOV3 invasion = blocks SKOV3ip1 adhesion and invasion in omental model | SKOV3ip1-GFP adhesion/invasion on 3D omental model, fluorescence | Potency, µM (titrated, usually from 45.8 µM), for the others: at the top dose activity change, negative = inhibition, most hits filed as inhibitors | 46,000 compounds, 0.1% hits;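 further: potency means the concentration at half of the fitted maximal effect; plate controls were DMSO wells for no effect and tomatine positive control wells for full effect; nearly all actives have a fitted effect of over 65% in size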
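Adhesion/invasion was scored as fixed GFP-labeled SKOV3ip1 cell counts (488/509 nm), normalized to DMSO and tomatine controls. Cancer cells in serum-free medium, with four compound doses (0.36-46 umol/L), sat 2 hr at RT then 16 hr at 37 C on a 48 hr fibroblast/mesothelial/ECM culture.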
p53null 39C kill = kills p53 null cells at the nonpermissive temperature | 55,000 compounds, 0.97% hits | AID 904 | H1299 p53-null (neo) cells, 39C, ATPlite viability, 24 h | Potency, µM (top dose mostly 46.1 µM), inactives show at the highest dose activity, negative = cell killing, usual class: cytotoxic;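 further: potency means the concentration at half of the fitted maximal effect; 0% = DMSO only and -100% = full killing by 100 µM tamoxifen; nearly all actives have a fitted effect of over 50% in size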
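Concentration-response (up to 46 uM) was run for 24 h at the nonpermissive 39C on H1299-p53A138V or H1299-neo cells. ATP content was measured with ATPlite luminescence. AC50 values were Hill-modeled after normalizing between DMSO and 100 uM tamoxifen killing.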
p53null 32C kill = kills p53 null cells at the permissive temperature; Potency, µM (doses to about 46.1 µM), without a hit: at the highest dose activity change, negative = cytotoxicity, usual class: cytotoxic; 55,000 compounds, 0.62% hits; H1299-neo p53 null cells, ATP luminescence, 24 h, 32C; AID 903;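 further: potency means the concentration at half of the fitted maximal effect; 0% = DMSO only and -100% = full killing by 100 µM tamoxifen; nearly all actives have a fitted effect of over 55% in size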
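Luminescent ATP readout gave cell viability of p53-null H1299-neo cells after a 24 h compound exposure at the permissive 32C. Titrations ran up to 46 uM, and AC50s were fitted with the standard Hill equation.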
S16 viability = cytotoxicity in S16 Pmp22-F2sN Schwann cells; AID 1508642; 43,000 compounds, 0.48% hits; S16 Pmp22-F2sN Schwann cells (luciferase reporters placed in the Pmp22 gene) viability, CellTiter-Glo, 24 h; Potency, µM (top dose mostly 57.5 µM), without a hit: at the highest dose activity change, negative = cytotoxicity, most hits filed as cytotoxic; further: potency means the concentration at half of the fitted maximal effect; on the % scale 0 is the no-effect control and ±100 the full control effect; nearly all actives have a fitted effect of over 65% in size
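Luminescence from CellTiter-Glo, read by CCD camera after a 15 min room-temperature incubation, served as the viability signal. Reporter Schwann cells (S16 Pmp22-F2sN) had been treated with pin-transferred compounds for 24 h at 37C.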
pS6 MEF inh = mTORC1 pathway inhibition measured by phospho-rpS6. Tsc2-/- p53-/- MEF, phospho-rpS6 immunofluorescence/PI, 24 h. Potency, µM (doses to about 38.3 µM), for inactives: top-dose activity change, negative = inhibition, usual class: inhibitors. 44,000 compounds, 0.78% hits. AID 493208;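 further: potency means the concentration at half of the fitted maximal effect; plate controls were DMSO for no effect and rapamycin for full effect; nearly all actives have a fitted effect of over 50% in size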
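Read-out: phospho-S6 Alexa-488 intensity over PI intensity per well, scored as % active cells using thresholds from rapamycin (7.5 nM) and DMSO controls. Tsc2-/-, p53-/- MEFs exposed to compound for 24 h; PI cell count recorded as viability.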
NLuc saturating = NanoLuc enzyme inhibition artifact for PMP22 screen. shares compounds with PMP22 txn. Secreted NLuc enzyme (filtered S16 cell medium), Nano-Glo luminescence. Potency, µM (top dose mostly 57.5 µM), inactives show top-dose activity change, negative = inhibition, hits mostly inhibitors. 690 compounds, 4% hits; further: potency means the concentration at half of the fitted maximal effect; on the % scale 0 is the no-effect control and ±100 the full control effect
NLuc Km ctr = NanoLuc inhibition at Km substrate, PMP22 artifact check. shares compounds with PMP22 txn. secreted NLuc enzyme, coelenterazine luminescence, Km conditions. Potency, µM (highest dose often 57.5 µM), for the others: at the highest dose activity change, negative = inhibition, hits mostly inhibitors. 690 compounds, 5% hits; further: potency means the concentration at half of the fitted maximal effect; on the % scale 0 is the no-effect control and ±100 the full control effect
FLuc counter = counter-screen for PMP22 expression modulators: firefly luciferase inhibition. shares compounds with PMP22 txn. purified P. pyralis FLuc, luminescence, 10 min. Potency, µM (highest dose often 57.5 µM), for inactives: top-dose activity, negative = inhibition, actives largely listed as inhibitors. 690 tested, under 10 active. AID 1508640; further: % of control where 0% means no effect
Target sequence (P08659 whole entry, looked up): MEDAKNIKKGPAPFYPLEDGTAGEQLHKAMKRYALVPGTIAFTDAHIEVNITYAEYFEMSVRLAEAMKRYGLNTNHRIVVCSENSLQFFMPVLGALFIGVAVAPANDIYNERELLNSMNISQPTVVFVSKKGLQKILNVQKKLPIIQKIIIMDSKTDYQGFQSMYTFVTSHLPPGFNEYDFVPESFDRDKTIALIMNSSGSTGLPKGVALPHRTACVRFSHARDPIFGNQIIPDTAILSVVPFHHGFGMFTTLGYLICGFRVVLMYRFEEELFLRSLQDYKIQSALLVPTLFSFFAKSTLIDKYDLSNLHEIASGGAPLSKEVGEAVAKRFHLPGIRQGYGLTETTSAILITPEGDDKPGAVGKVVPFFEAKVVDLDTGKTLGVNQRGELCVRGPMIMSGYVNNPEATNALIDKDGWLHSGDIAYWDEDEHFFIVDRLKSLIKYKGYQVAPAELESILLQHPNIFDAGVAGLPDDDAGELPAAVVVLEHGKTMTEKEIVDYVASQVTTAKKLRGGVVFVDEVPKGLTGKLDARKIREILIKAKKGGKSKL
S16 F2sN tox cnf = S16 Schwann cell cytotoxicity, confirmatory; shares compounds with PMP22 txn; S16 Schwann cells viability, CellTiter-Glo ATP luminescence, 24 h; Potency, µM (titrated, usually from 57.5 µM), for the others: top-dose activity change, negative = viability loss, usual class: cytotoxic; 690 compounds, 7% hits; AID 1508641; further: potency means the concentration at half of the fitted maximal effect; on the % scale 0 is the no-effect control and ±100 the full control effect
PMP22 txn conf = confirmation of modulators of PMP22 gene transcription in S16 cells | Potency, µM (titrated, usually from 57.5 µM), without a hit: top-dose activity change, negative = inhibition, actives largely listed as inhibitors | S16 Schwann cells Pmp22-F2sN, dual luciferase, 24 h | shares compounds with PMP22 txn | 690 compounds, 22% hits; active means clear falling dose curves in both reporters; inconclusive means both reporters move, but less clearly or upward; inactive means either reporter flat; the % is the FLuc reporter signal; further: potency means the concentration at half of the fitted maximal effect
PMP22 HiBiT cnf = rat PMP22 protein level modulation, confirmatory | shares compounds with PMP22 txn | S16 Schwann cells Pmp22-HiBiT, luminescence, 48 h | Potency, µM (series often up to 27.9 µM), inactives show top-dose activity change, negative = inhibition, hits mostly inhibitors | 95 tested, under 10 active
Target sequence (P25094 whole entry, looked up): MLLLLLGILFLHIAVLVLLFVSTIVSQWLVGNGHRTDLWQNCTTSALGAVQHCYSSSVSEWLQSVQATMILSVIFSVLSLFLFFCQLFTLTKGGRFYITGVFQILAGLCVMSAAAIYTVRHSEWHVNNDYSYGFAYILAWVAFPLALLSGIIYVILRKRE
Starred values were filed as active, the others as inactive; i = inactive; ? = inconclusive; · = not tested or not shown. In the library only some 3% were active in any assay of this set; here they are far more common. Unless noted, the call rests on the fitted dose curve; in most records, active means well fitted curve in the direction sought with a large enough effect; inconclusive means small, poorly fitted or top-dose-only effect, or another doubt; inactive means no such curve, though single readings can be large; an effect the other way counts as inactive or inconclusive.

SMILES	PMP22 txn	SKOV3 invasion	p53null 39C kill	p53null 32C kill	S16 viability	pS6 MEF inh	NLuc saturating	NLuc Km ctr	FLuc counter	S16 F2sN tox cnf	PMP22 txn conf	others
Cc1ccccc1-n1c(SCC(=O)c2ccccc2)nnc1-c1ccc(F)cc1	18µM*	-7%	2%	55%	?	?	1.4µM*	1.7µM*	4%	-4%	?
Cc1ccc(NC(=O)CSc2nc3n[nH]c(C)c3c(=N)n2-c2cccc(C)c2)cc1	?	i	4%	-19%	-16%	-7%	·	·	·	·	·
CCN(c1ccc(C)cc1)S(=O)(=O)c1nnc(NC(=O)c2cccs2)s1	-30%	i	?	8%	-3%	-1%	·	·	·	·	·
CCc1ccc(NCc2cc3cc(OC)c(OC)cc3n(CC(=O)Nc3cc(C)ccc3C)c2=O)cc1	11µM*	i	-15%	7%	8%	2%	-11%	9%	-1%	-10%	?
Cc1ccc2occ(CC(=O)Nc3ccc(S(N)(=O)=O)cc3)c2c1	5%	-7%	-8%	-6%	4%	-14%	·	·	·	·	·
Cc1cccc(C)c1NC(=O)CSc1nc(-c2cccs2)cc(C(F)(F)F)n1	-23%	i	-11%	9%	9%	?	·	·	·	·	·
Cc1cc(C)cc(NC(=O)c2nnn(Cc3cccc(Br)c3)c2N)c1	?	2%	-20%	-2%	-26%	-18%	·	·	·	·	·
CC(=O)N[C@@H]1[C@H](O[C@@H]2c3ccc(c(Cl)c3)Oc3cc4cc(c3O[C@H]3O[C@H](CO)[C@@H](O)[C@H](O)[C@H]3NC(=O)CCCCCCCC(C)C)Oc3ccc(cc3Cl)C[C@H]3NC(=O)[C@H](N)c5ccc(O)c(c5)Oc5cc(O)cc(c5)[C@H](NC3=O)C(=O)N[C@H]4C(=O)N[C@H]3C(=O)N[C@@H]2C(=O)N[C@@H](C(=O)O)c2cc(O)cc(O[C@H]4O[C@H](CO)[C@@H](O)[C@H](O)[C@H]4O)c2-c2cc3ccc2O)O[C@H](CO)[C@@H](O)[C@@H]1O	·	-17%	·	·	·	·	·	·	·	·	·
C[C@@H]1CCN(C(=O)CC#N)C[C@H]1N(C)c1ncnc2[nH]ccc12	·	-29%	·	·	·	·	·	·	·	·	·
Cc1cc(N2CCCCC2)nc2ccc(NC(=O)c3ccc(F)cc3)cc12	-52%	-9%	·	·	-8%	0%	·	·	·	·	·
CCC(=O)C1=C(c2cccc([N+](=O)[O-])c2)N(C(=O)CC)n2c(nnc2C2CCCCC2)S1	8.4µM*	?	5%	-3%	?	-3%	-7%	4%	7%	-23%	11µM*	PMP22 HiBiT cnf=?
COc1ccccc1CNC(=O)Cn1c(=O)oc2cc(S(=O)(=O)N3CCC(C)CC3)ccc21	13µM*	-9%	-6%	?	?	-5%	-12%	-1%	1%	-18%	-26%
CC1(C)S[C@H]2[C@H](NC(=O)[C@@H](N)c3ccc(O)cc3)C(=O)N2[C@@H]1C(=O)O	·	4%	·	·	·	·	·	·	·	·	·
O=C(Nc1cc2cc[nH]c2cn1)c1ccccc1	·	7%	·	·	·	·	·	·	·	·	·
Cn1nnnc1SCCCNCc1cccc(OCc2ccccc2)c1	20µM*	0%	-16%	-6%	-6%	-21%	-5%	1%	3%	-7%	-11%
CCOC(=O)c1c(NC(C)=O)c2c3c(sc2n1Cc1nc(-c2ccccc2C)oc1C)CCCC3	-13%	11%	-8%	-4%	2%	2%	·	·	·	·	·
CCOc1cc(CNc2ccc(O)cc2)cc(Br)c1OCc1ccccc1	8.5µM*	0%	?	12%	?	-8%	?	?	-11%	11%	15µM*	PMP22 HiBiT cnf=-11%
COc1ccc(Nc2c3c(nc4nncn24)CCC3)cc1Cl	?	-13%	-13%	12%	-18%	-13%	·	·	·	·	·
CC(=O)c1c(C)oc2ccc(N(C(=O)Oc3ccccc3)S(=O)(=O)c3ccc(C(C)(C)C)cc3)cc12	13µM*	15%	25%	25%	2%	-15%	-14%	-6%	-2%	-5%	?
Cc1ccc2[nH]c(CSc3nnc(COc4ccccc4C)n3C)cc(=O)c2c1	13µM*	i	25%	-7%	?	-14%	?	?	-7%	?	-23%
COCCCNC(=O)c1ccc2c(c1)N=C(C)c1c(C)ccc(C)c1S2	0.089µM*	?	?	1%	11%	-10%	-7%	?	-7%	11%	0.31µM*	PMP22 HiBiT cnf=?
Cc1ccc(CNC(=O)c2ccc(Cn3c(=O)c4ccccc4n(CC(=O)Nc4c(C)cc(C)cc4C)c3=O)cc2)cc1	16µM*	i	?	?	?	1%	-9%	9%	6%	?	7.9µM*	PMP22 HiBiT cnf=?
COc1cc(-c2noc(-c3ccc(NCc4ccco4)c([N+](=O)[O-])c3)n2)cc(OC)c1OC	3.2µM*	11%	-9%	1%	4%	0%	?	?	-1%	-12%	?
